Laboratory results from PubChem BioAssay (NCI).
Compounds without any hit were thinned out: in the full panel of roughly 83,000, 20% have a hit.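 For each line, cells grew in 96-well plates with the test compound present at a single concentration for 48 hours.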 Unmarked numbers belong to inactive results. Calls of active or inactive are those of the source. How the source made its calls: active means growth percent below 10; inactive means the rest.

How the values were obtained:
Experiment in all cases: NCI-60 one-dose screen, 48 h (100 = growth as untreated, 0 = no growth, -100 = all killed)
Conditions in all cases: 10 µM unless noted
NCI-H23 lung = tested on: NCI-H23 lung
NCI-H226 lung = tested on: NCI-H226 lung
NCI-H322M lung = tested on: NCI-H322M lung
HOP-62 NSCLC = tested on: HOP-62 NSCLC
NCI-H460 lung = tested on: NCI-H460 lung
HOP-92 NSCLC = tested on: HOP-92 NSCLC
NCI-H522 lung = tested on: NCI-H522 lung
A549/ATCC NSCLC = tested on: A549/ATCC NSCLC
786-0 renal = tested on: 786-0 renal
COLO 205 colon = tested on: COLO 205 colon

Compound	growth (NCI-H23 lung)	growth (NCI-H226 lung)	growth (NCI-H322M lung)	growth (HOP-62 NSCLC)	growth (NCI-H460 lung)	growth (HOP-92 NSCLC)	growth (NCI-H522 lung)	growth (A549/ATCC NSCLC)	growth (786-0 renal)	growth (COLO 205 colon)
CC(C)(C)NCC(O)COc1c(Br)c(Br)c(Br)c2c1OC(C)(C)C2 (stereo not given)	-0.995% (active)	42.5%	-19.3% (active)	-84.9% (active)	-63.7% (active)	-57.7% (active)	-76.8% (active)	-71.9% (active)	-91.6% (active)	-58.3% (active)
NC(=S)NNC1CCCCC1	97.6%	91.1%	87.7%	83.2%	104%	88.7%	72.3%	74.5%	99.3%	100%
CC(C)C(=O)Nc1nc2c(s1)CCCc1ccn(S(=O)(=O)c3ccccc3)c1-2	86.8%	94%	90%	90.6%	103%	112%	70.5%	82.3%	89.9%	110%
CC1(C)Cc2c(Br)c(Br)c(Br)c(OCC(O)CN3CCN(c4ccccn4)CC3)c2O1 (stereo not given)	80.9%	91.7%	57.6%	102%	88%	-5.32% (active)	60.9%	80.4%	31.3%	114%
O=C(Cn1c2ccccc2c2ccncc21)N/N=C/c1cc(O)c(O)c(O)c1	103%	105%	108%	104%	101%	111%	84.5%	101%	105%	110%
Nc1ncnc2c1c(-c1ccc(Oc3ccccc3)cc1)nn2C[C@@H]1SSC[C@H]1O	40.6%	-3.02% (active)	36.9%	37.6%	3.61% (active)	-6.86% (active)	10.1%	21.4%	42.7%	52%
C=CCOc1ccc(/C(Cl)=N/N=C(\Cl)c2cc(OC)c(OC)c(OC)c2)cc1	64.9%	81.8%	97.4%	79.7%	48%	65.1%	37.9%	59.5%	98.1%	72.2%
CN(C)CCCOc1c(Br)cc(/C=C/C(=O)N(C)CCc2cc(Br)c(OCCCN(C)C)c(Br)c2)cc1Br	81.5%	95.7%	59.5%	82.3%	23.1%	48.7%	13.5%	41.5%	63.7%	39.3%
COc1cc(/C=C/C(=O)c2c(C)[n+]([O-])c3ccccc3[n+]2[O-])ccc1O	95.5%	98.5%	99.4%	125%	91.4%	42.2%	71%	103%	62.4%	121%
CCCCN(CCCC)c1ccc(C(=N)c2ccc(N(C)C)cc2)cc1	-46.1% (active)	-46.4% (active)	-32% (active)	-84% (active)	-88.5% (active)	-32.7% (active)	-66.1% (active)	3.26% (active)	-84.4% (active)	-93.8% (active)
CC(C)(C)OC(=O)NCc1cccc(N=C=S)c1	55.3%	80.6%	65.7%	57.8%	63.8%	-0.561% (active)	12.8%	69.2%	54.9%	38.5%
O=C(O)c1ccccc1C(=O)c1ccc(I)cc1	102%	101%	104%	88.7%	105%	78.3%	75.5%	98.4%	99%	103%
COC(=O)c1oc2c(C(C)=O)c(OCCN3CCCCC3)ccc2c1C	97.9%	118%	84.9%	125%	131%	60.4%	79.6%	123%	52.9%	130%
N#Cc1c(N)nc2c(c1N)C(c1ccc(Cl)cc1)C1=C(CCCC1=O)N2c1sc2c(c1C#N)CCCC2 (stereo not given)	91.2%	89.2%	83.5%	80%	97.3%	62%	84.3%	90.1%	80.1%	96.2%
